About 83,000 compounds went through this panel and 20% of them were active in at least one assay; those are over-represented in the sample as a whole.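 The endpoint reported here, percent growth, reads 100 for growth as untreated, 0 for no net growth and -100 for all cells dead.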 Values without a mark were called inactive. Active and inactive are the calls of the source. How the source made its calls: active means growth percent below 10; inactive means the rest.
What follows are compounds tested on M14 melanoma (assay: NCI-60 one-dose screen, 48 h (100 = growth as untreated, 0 = no growth, -100 = all killed)). Details: 10 µM unless noted.
Compound `Nc1ccc(-c2ccc(N)c(S(=O)(=O)O)c2)cc1S(=O)(=O)O` has a growth of 104%. In the case of `COC(=O)c1cc([N+](=O)[O-])cc([N+](=O)[O-])c1Cl`, the growth is reported as 20.5%. Compound `CCCCCCCCCCCCN1C(C)=CS/C1=C\C=C\c1scc(C)[n+]1CCCCCCCCCCCC` has a growth of 30.5%. With `O=C1CSC(=S)N1Cc1cccnc1` the growth was 85.1%. For `CCC[CH2][Sn]1([CH2]CCC)[O]C2C(CO)OC(n3ccc(N)nc3=O)C2[O]1` (centres undefined), the growth was -47.2% (active). For `CCCCCCCCCCCC[N+]1(CCCCCCCCCCCC)CCCC(C)C1` (centres undefined), the growth was -97.3% (active). `CN(C)c1ccc(/C=C/c2ccnc3ccccc23)cc1` gave a growth of 44.3%. For `CCCCCCCCCCCCNCCCc1ccccc1`, the growth was 52%. In the case of `O=C1C=CC(O)=CC1=P(c1ccccc1)(c1ccccc1)c1ccccc1`, the growth is reported as 100%. `Oc1ccccc1N=Cc1ccccc1` gave a growth of 87.6%. `CCCCOS(=O)(=O)c1ccccc1` gave a growth of 112%. `O=[N+]([O-])c1cc(-c2ccccc2)c(O)c([N+](=O)[O-])c1` showed a growth of 101%. For `CCCCCCC1N=C(N)N=C(N)N1c1cccc(Cl)c1` (centres undefined), the growth was 31.7%. `O=[n+]1c2ccccc2n([O-])c2cc(Cl)ccc21` showed a growth of 104%. In the case of `N#CC1c2ccccc2C=CN1C(=O)CCCl` (centres undefined), the growth is reported as 97.3%. Compound `CN(Cc1ccccc1)c1ccc(SC#N)cc1` has a growth of 84%. In the case of `O=[N+]([O-])C=C(c1ccccc1)c1ccccc1`, the growth is reported as 79.4%. In the case of `CC1CC(C)(C)OB(OC(C)CC(C)(C)OB2OC(C)CC(C)(C)O2)O1` (centres undefined), the growth is reported as -55.3% (active). In the case of `CCCCCCCCCCCC[n+]1ccccc1` (tested in a mixture with another compound), the growth is reported as -56.6% (active).

From PubChem BioAssay (NCI)
